# Laboratory results as given in PubChem BioAssay (EPA / NIEHS).
# Values joined by “and” are separate entries in the source; they are usually repeats but may differ in a detail not shown here. Equal entries are not always repeated. Inconclusive results are not listed. Active and inactive are the calls of the source. How the source made its calls, unless noted: active means hit-call score of the fitted dose curve at least 0.9, where 1 is the maximum; inactive means score below 0.9.
# How the values were obtained:
# [1] = CCTE_Deisenroth_5AR_NBTE_donor: CCTE's 5alpha-reductase NanoBRET Target Engagement Assay […], Deisenroth Lab (AID 2284319); conditions: actives raise or lower the signal
# Summary of the method: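 In this secondary endpoint, donor luminescence from SRD5A2-NanoLuc in transfected HEK293T flags artifacts. Test chemical (10 nM - 29.9 uM) is present five hours, tracer the last two; mock-tracer wells run plate-matched; data fitted bidirectionally against DMSO.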
# [2] = CCTE_Deisenroth_5AR_NBTE_acceptor: CCTE's 5alpha-reductase NanoBRET Target Engagement Assay - Autofluorescence Screen, Deisenroth Lab (AID 2284321); conditions: actives raise or lower the signal;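 further: compound fluorescence in the acceptor channel under 460 nm excitation flags autofluorescence artifacts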
# Summary of the method: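 Using three independent plate-reader runs, nominal 100 uM chemicals were checked for intrinsic fluorescence (ex 460 nm). DMSO defined the baseline for bidirectional fitting.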
# CD69, CD69 (gene 969) = assay: BSK_LPS_CD69: BioMAP Diversity Plus: LPS Assay for CD69 Biomarker Activity (AID 2284303); conditions: primary human HUVEC with PBMC
# Summary of the method: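 CD69 surface levels were read by ELISA after 24 h chemical treatment of an LPS-stimulated HUVEC plus PBMC co-culture; positive-direction fit against DMSO vehicle.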
# [3] = CCTE_Mundy_HCI_iCellGluta_NOG_NeuriteLength: CCTE's Neurite Outgrowth Assay in iCellGluta cells for Neurite Length, Mundy Lab (AID 2284318; active means hit-call score of the fitted dose curve at least 0.9, where 1 is the maximum)
# Summary of the method: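 Automated high-content imaging of betaIII-tubulin (Alexa Fluor-488) and Hoechst-stained cells gave neurite length, normalized to the DMSO baseline.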
# IYD (gene 389434) = assay: CCTE_GLTED_hIYD: CCTE's human Iodotyrosine Deiodinase (xIYD) Inhibition Assay, Great Lakes Toxicology and Ecology Division (GLTED) Lab (AID 2284317; active means hit-call score of the fitted dose curve at least 0.9, where 1 is the maximum;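 further: cell-free human IYD enzyme made in baculovirus insect cells; iodide freed from monoiodotyrosine measured by cerium arsenite color change at 420 nm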)
# Summary of the method: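 In the IYD assay, iodide released from MIT by insect-cell-expressed human enzyme was quantified after 3 h via Sandell-Kolthoff rate at 420 nm, with plate-wise normalization to MNT and solvent controls.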
# [4] = VALA_TUBHUV_Agonist_CellCount: Viability Assessment in the VALA Sciences human Umbilical Vein Endothelial Tubule Formation (TUBHUV) Agonism Assay (AID 2284309; active means hit-call score of the fitted dose curve at least 0.9, where 1 is the maximum)
# Summary of the method: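 Viability endpoint by fluorescent imaging of fixed nuclear/CD31-stained HUVEC–HDF co-cultures. Readout is cell count, fitted upward against 0.1% DMSO. Compound exposure was 72 h in 10 ng/ml VEGF, after 3-day co-culture priming.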
# [5] = VALA_TUBIPS_Agonist_TubuleLength: VALA Sciences human iPS-derived Endothelial Tubule Formation (TUBIPS) Agonism Assay (AID 2284311; active means hit-call score of the fitted dose curve at least 0.9, where 1 is the maximum)
# Summary of the method: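 Agonist-mode readout is the gain in imaged tubule length versus DMSO baseline. It was measured by fluorescence high-content imaging 72 h after dosing human iPSC-derived endothelial cells.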
# [6] = VALA_TUBIPS_Antagonist_TubuleLength: VALA Sciences human iPS-derived Endothelial Tubule Formation (TUBIPS) Antagonist Assay (AID 2284313; active means hit-call score of the fitted dose curve at least 0.9, where 1 is the maximum)
# Summary of the method: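 Tubule length was quantified by high-content imaging of CD31- and nuclear-stained cells, with 0.1% DMSO as neutral and 100 uM suramin as inhibition control. Compounds were applied for 3 days, in 10 ng/ml VEGF, to cultures pre-grown 3 days.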
# [7] = VALA_MIGHUV2_WoundArea: VALA Sciences human Umbilical Vein Endothelial Cell Migration (MIGHUV) Assay, Area of Scratch Wound after Recovery (AID 2284316; active means hit-call score of the fitted dose curve at least 0.9, where 1 is the maximum)
# Summary of the method: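 Wound-area endpoint read by fluorescence imaging of Hoechst-stained nuclei after a 24 h recovery period following scratch of HUVEC monolayers (9000 cells/well). Chemicals dosed within 30 min post-scratch, triplicate 6-point series, 0.1% DMSO vehicle; Cytochalasin D positive control.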
# [8] = VALA_TUBHUV_Antagonist_CellCount: Viability Assessment in the VALA Sciences human Umbilical Vein Endothelial Tubule Formation (TUBHUV) Antagonism Assay (AID 2284310; active means hit-call score of the fitted dose curve at least 0.9, where 1 is the maximum)
# Summary of the method: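 Read-out is imaged cell count after nuclear and CD31 staining, fitted against 0.1% DMSO vehicle. Compounds were added for 3 days, in 10 ng/ml VEGF assay medium, to HUVEC–HDF co-cultures pre-grown 3 days.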
# [9] = IUF_NPC2b_neuronal_migration_120hr: Leibniz Research Institute for Environmental Medicine (IUF) 120-hour Neural Progenitor Cell Migration Assay for Neuron Migration (NPC2b) (AID 2284300)
# Summary of the method: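 Fetal human NPC spheres migrate on PDL/laminin during 120 h compound treatment; neuronal migration distance, glia-normalized, scored versus DMSO control.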
# [10] = IUF_NPC3_neuronal_differentiation_120hr: Leibniz Research Institute for Environmental Medicine (IUF) 120-hour Neuronal Differentiation Assay (NPC3) (AID 2284301)
# Summary of the method: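 Value is percent TUBB3-positive neurons among Hoechst-stained nuclei in the migration area, scored by trained CNN after 120 h differentiation. Primary hNPC spheres on poly-D-lysine/laminin, N2 medium, continuous dosing from day 0, half-refeed day 3; DMSO reference.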
# [11] = IUF_NPC4_neurite_length_120hr: Leibniz Research Institute for Environmental Medicine (IUF) 120-hour Neuronal Morphology Assay for Neurite Length (NPC4) (AID 2284302)
# Summary of the method: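 Neurite length, the mean in um across TUBB3-stained neurons, is derived by skeletonization of high-content images after 120 h differentiation. Compound exposure, 7 concentrations plus solvent control, ran from plating of hNPC spheres on poly-D-lysine/laminin, with medium half-replaced on day 3.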
# [12] = IUF_NPC5_oligodendrocyte_differentiation_120hr: Leibniz Research Institute for Environmental Medicine (IUF) 120-hour Oligodendrocyte Differentiation Assay (NPC5) (AID 2284304; active means hit-call score of the fitted dose curve at least 0.9, where 1 is the maximum;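 further: primary human fetal neural progenitor spheres plated to migrate and differentiate; share of O4-positive cells among Hoechst nuclei found by CNN image analysis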)
# Summary of the method: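 After plating on poly-D-lysine/laminin, fetal-derived hNPC spheres differentiated for 120 h at 37C in compound-containing N2 medium, refreshed by half on day 3. O4 immunostaining over Hoechst nuclei in the migration zone gave oligodendrocyte percentage relative to DMSO.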
# [13] = IUF_NPC4_neurite_area_120hr: Leibniz Research Institute for Environmental Medicine (IUF) 120-hour Neuronal Morphology Assay for Neurite Area (NPC4) (AID 2284305; active means hit-call score of the fitted dose curve at least 0.9, where 1 is the maximum)
# Summary of the method: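 Neurite area (pixels, nuclei excluded) of TUBB3-positive neurons from hNPC spheres differentiating 5 days under continuous exposure at 37 C, 5% CO2. High-content imaging; loss of signal versus DMSO control across 7 concentrations.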
# [14] = IUF_NPC2-5_cytotoxicity_72hr: Cytotoxicity Assessment at 72 hours in the Leibniz Research Institute for Environmental Medicine (IUF) Neural Progenitor Cell Migration and Differentiation Assay for Cytotoxicity (NPC2-5) (AID 2284306; active means hit-call score of the fitted dose curve at least 0.9, where 1 is the maximum;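 further: LDH release into supernatant measured by resorufin fluorescence marking membrane damage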)
# Summary of the method: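 Membrane-integrity cytotoxicity at 72 h, read as LDH-driven resorufin fluorescence in supernatant. hNPC spheres from fetal cortex differentiate on coated plates in N2 medium, 37C, 5% CO2; seven serial compound concentrations plus solvent control (DMSO ≤0.1%).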
# [15] = IUF_NPC2-5_cytotoxicity_120hr: Cytotoxicity Assessment at 120 hours in the Leibniz Research Institute for Environmental Medicine (IUF) Neural Progenitor Cell Migration and Differentiation Assay (NPC2-5) (AID 2284307; active means hit-call score of the fitted dose curve at least 0.9, where 1 is the maximum)
# Summary of the method: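 Membrane-integrity loss is quantified by LDH in supernatant after five days of exposure of migrating, differentiating human fetal NPC spheres; seven serially diluted concentrations are tested with DMSO kept at or below 0.1%.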
# [16] = IUF_NPC2-5_cell_number_120hr: Cell Number Assessment at 120 hours in the Leibniz Research Institute for Environmental Medicine (IUF) Neural Progenitor Cell Migration and Differentiation Assay (NPC2-5) (AID 2284308);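 further: count of Hoechst-stained nuclei in migration zone around plated human neural progenitor spheres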
# Summary of the method: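 Seven-point serial dilutions plus solvent control were applied to plated 0.3 mm hNPC spheres at differentiation start, with medium half-replaced at day 3. Nuclei positive for Hoechst in the migration zone were enumerated at 120 h.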
# [17] = IUF_NPC2-5_viability_120hr: Viability Assessment at 120 hours in the Leibniz Research Institute for Environmental Medicine (IUF) Neural Progenitor Cell Migration and Differentiation Assay (NPC2-5) (AID 2284312)
# Summary of the method: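 Alamar blue resorufin fluorescence read after 5 days of differentiation, with compound present from day 0 and replenished at day 3. Primary hNPC spheres on laminin-coated plates, 37C; seven concentrations plus solvent control, fitted against DMSO.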
structure (smiles),measurement,setting,value
CCCCCCCCOC(=O)CCCCCCCCC(=O)OCCCCCCCC,outcome,[1],inactive
same,outcome,[2],inactive
OCCC(F)(F)C(F)(F)C(F)(F)C(F)(F)C(F)(F)C(F)(F)C(F)(F)C(F)(F)F,AC50,"CD69, CD69 (gene 969)",30 µM (active) and 2.1 µM (active)
same,outcome,[3],inactive
OCCC(F)(F)C(F)(F)C(F)(F)C(F)(F)C(F)(F)C(F)(F)F,outcome,"CD69, CD69 (gene 969)",inactive
same,outcome,[3],inactive
O=C1OC2(c3ccccc31)c1cc(Br)c(O)c(Br)c1Oc1c2cc(Br)c(O)c1Br,AC50,IYD (gene 389434),42.2 µM (active)
same,outcome,[1],inactive
same,outcome,[2],inactive
CCOC(=O)CC(O)(CC(=O)OCC)C(=O)OCC,outcome,[1],inactive
same,outcome,[2],inactive
NCC(F)(F)C(F)(F)C(F)(F)C(F)(F)C(F)(F)C(F)(F)C(F)(F)F,outcome,"CD69, CD69 (gene 969)",inactive
CC(C)(C)c1ccc(O)c(C(C)(C)C)c1,AC50,IYD (gene 389434),100 µM (active)
CC(C)(C)c1cccc(C(C)(C)C)c1O,AC50,IYD (gene 389434),100 µM (active)
O=C(O)Cc1cc(I)c(Oc2cc(I)c(O)c(I)c2)c(I)c1,outcome,[4],inactive
same,outcome,[5],inactive
same,outcome,[6],inactive
same,outcome,[7],inactive
CCCCCCCCCCCCc1ccccc1S(=O)(=O)O,AC50,[4],1.98 µM (active)
same,outcome,[8],inactive
same,outcome,[6],inactive
same,outcome,[7],inactive
same,AC50,IYD (gene 389434),34.4 µM (active)
C=C(C)C(=O)OCCC(F)(F)C(F)(F)C(F)(F)C(F)(F)C(F)(F)C(F)(F)F,outcome,"CD69, CD69 (gene 969)",inactive
same,outcome,[3],inactive
CCC(=C(c1ccc(O)cc1)c1ccc(OCCN(C)C)cc1)c1ccccc1,outcome,IYD (gene 389434),inactive
CC1=C(/C=C/C(C)=C/C=C/C(C)=C/C(=O)O)C(C)(C)CCC1,outcome,[9],inactive
same,outcome,[10],inactive
same,outcome,[11],inactive
same,outcome,[12],inactive
same,outcome,[13],inactive
same,outcome,[14],inactive
same,outcome,[15],inactive
same,outcome,[16],inactive
same,outcome,[17],inactive
